Reference: PubChem BioAssay (NCI)
The panel holds about 79,000 compounds, 15% with a hit somewhere; the sample as a whole holds those more often. The source made the active and inactive calls. No stated cut-off is given here; in the data, active means growth inhibition above about 70%; inactive means the rest.

Legend:
[1] = NCI Yeast Anticancer Drug Screen. Data for the rad52 strain (AID 147);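 further: 0% = growth of vehicle-treated control cultures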; settings: S. cerevisiae rad52 mutant growth inhibition, stronger effect = higher value
In short: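 Read-out: growth inhibition versus vehicle-treated controls. Cells were a DNA repair-deficient yeast strain treated with compounds.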

[2] = NCI Yeast Anticancer Drug Screen. Data for the wt1 strain (AID 149);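 further: 0% = growth of vehicle-treated wt1 cultures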; settings: S. cerevisiae wt1 strain (SPY 50644) growth inhibition, stronger effect = higher value
In short: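 Each compound is tested on wt1 yeast and the loss of growth versus vehicle gives the inhibition value.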

[3] = NCI Yeast Anticancer Drug Screen. Data for the rad50EPP+ strain (AID 151);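 further: 0% = growth of vehicle-treated control cultures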; settings: S. cerevisiae rad50 mutant strain, stronger effect = higher value
In short: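 Growth inhibition read against vehicle controls in rad50EPP+ yeast, a strain altered in DNA damage repair, after compound exposure.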

[4] = NCI Yeast Anticancer Drug Screen. Data for the mgt1 strain (AID 153); settings: S. cerevisiae mgt1 mutant growth inhibition, stronger effect = higher value
In short: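 mgt1 yeast grown with test compound; read-out is growth inhibition versus vehicle-treated cultures.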

[5] = NCI Yeast Anticancer Drug Screen. Data for the rad50 strain (AID 155);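 further: 0% = growth of vehicle-only cultures of the same strain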; settings: S. cerevisiae rad50 strain growth inhibition, stronger effect = higher value
In short: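 Vehicle-treated cultures provide the reference for the growth inhibition reported for compound-exposed, repair-deficient yeast.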

[6] = NCI Yeast Anticancer Drug Screen. Data for the mec2-1 strain (AID 157); settings: S. cerevisiae mec2-1 strain, stronger effect = higher value
In short: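 Yeast mec2-1 mutant treated with compound. Readout: growth inhibition vs vehicle controls.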

[7] = NCI Yeast Anticancer Drug Screen. Data for the rad14 strain (AID 159);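 further: 0% = growth of vehicle-treated control cultures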; settings: S. cerevisiae rad14 strain growth inhibition, stronger effect = higher value
In short: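 Inhibition of growth is reported for a repair-deficient yeast mutant following compound treatment, calculated relative to cultures that received vehicle.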

[8] = NCI Yeast Anticancer Drug Screen. Data for the sgs1 mgt1 strain (AID 161);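 further: 0% = growth of cultures given vehicle only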; settings: S. cerevisiae sgs1 mgt1 strain, stronger effect = higher value
In short: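 Test agents were incubated with a DNA-repair-mutant yeast strain. Growth was then read and compared against vehicle-treated controls.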

[9] = NCI Yeast Anticancer Drug Screen. Data for the CLN2oe strain (AID 163);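 further: 0% = growth of vehicle-only control cultures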; settings: S. cerevisiae CLN2oe strain, stronger effect = higher value
In short: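 Read-out: yeast growth inhibition, expressed relative to vehicle-only controls. The strain bears an engineered cell-cycle alteration.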

[10] = NCI Yeast Anticancer Drug Screen. Data for the cln2 rad14 strain (AID 165);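 further: 0% = growth equal to vehicle treated cultures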; settings: S. cerevisiae cln2 rad14 strain, stronger effect = higher value
In short: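 cln2 rad14 yeast strain; compound exposure; growth inhibition read vs vehicle controls.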

[11] = NCI Yeast Anticancer Drug Screen. Data for the bub3 strain (AID 167); settings: S. cerevisiae bub3 mutant strain, stronger effect = higher value
In short: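 Mutant yeast screening strain plus compound; vehicle-treated cultures serve as the 0% inhibition reference.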

[12] = NCI Yeast Anticancer Drug Screen. Data for the wt2 strain (AID 169); settings: S. cerevisiae wt2 strain growth inhibition, stronger effect = higher value
In short: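 Read-out: growth inhibition versus vehicle-treated control cultures after compound exposure of the yeast strain.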

[13] = NCI Yeast Anticancer Drug Screen. Data for the mlh1 strain (AID 171);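 further: 0% = growth of vehicle-treated control cultures of the same strain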; settings: S. cerevisiae mlh1 strain growth inhibition, stronger effect = higher value
In short: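 Read-out: growth inhibition versus vehicle controls. Strain: engineered yeast with a defined DNA repair or cell cycle defect, compound-treated.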

[14] = NCI Yeast Anticancer Drug Screen. Data for the sgs1 strain (AID 173);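 further: 0% = growth of vehicle-only control cultures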; settings: S. cerevisiae sgs1 mutant, stronger effect = higher value
In short: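 Read-out: yeast growth inhibition relative to vehicle controls, following compound exposure of a strain with a defined DNA repair/cell cycle alteration.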

[15] = NCI Yeast Anticancer Drug Screen. Data for the mlh1 rad18 strain (AID 175); settings: S. cerevisiae mlh1 rad18 strain growth inhibition, stronger effect = higher value
In short: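 Yeast w/ defined DNA-repair lesions; compound exposure; growth vs vehicle controls → % inhibition.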

[16] = NCI Yeast Anticancer Drug Screen. Data for the rad18 strain (AID 177); settings: S. cerevisiae rad18 mutant growth inhibition, stronger effect = higher value
In short: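 Readout: growth inhibition vs vehicle controls. Cells: genetically altered yeast strain, DNA repair defect.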

[17] = at 5.0 µM (retest, dose inferred, filed as 0.5)
[18] = at 50.0 µM (retest, dose inferred, filed as 5.0)

Measured: growth inhibition

N#C/C(=C/N1C(=O)/C(=C/c2ccc([N+](=O)[O-])cc2)SC1=S)c1nc2ccccc2s1
inactive: [1]; at 1.2 µM 5% | [1]; at 3.7 µM 9% | [1]; at 11.0 µM 18% | [1]; at 33.0 µM 36% | [2]; at 1.2 µM 4% | [2]; at 3.7 µM 5% | [2]; at 11.0 µM 7% | [2]; at 33.0 µM 18% | [2]; at 100.0 µM 59% | [3]; at 1.2 µM 19% | [3]; at 3.7 µM 45% | [3]; at 11.0 µM 69% | [4]; at 1.2 µM 1% | [4]; at 3.7 µM 3% | [4]; at 11.0 µM 5% | [4]; at 33.0 µM 11% | [4]; at 100.0 µM 66% | [5]; at 1.2 µM -2% | [5]; at 3.7 µM -6% | [5]; [17] -4% | [5]; at 11.0 µM 0% | [5]; at 33.0 µM 40% | [5]; [18] 23% | [6]; at 1.2 µM 9% | [6]; at 3.7 µM 11% | [6]; [17] -1% | [6]; at 11.0 µM 18% | [6]; at 33.0 µM 34% | [6]; [18] 16% | [6]; at 100.0 µM 67% | [7]; at 1.2 µM 3% | [7]; at 3.7 µM 4% | [7]; at 11.0 µM 13% | [7]; at 33.0 µM 40% | [8]; [17] 7% | [8]; [18] 48% | [9]; at 1.2 µM 8% | [9]; at 3.7 µM -1% | [9]; at 11.0 µM 3% | [9]; at 33.0 µM 16% | [9]; at 100.0 µM 55% | [10]; [17] -16% | [10]; [18] 30% | [10]; at 50.0 µM 61.1% | [11]; at 1.2 µM -2% | [11]; at 3.7 µM 4% | [11]; [17] -18% | [11]; at 11.0 µM 9% | [11]; at 33.0 µM 26% | [11]; [18] 34% | [11]; at 100.0 µM 63% | [12]; at 1.2 µM 1% | [12]; at 3.7 µM 4% | [12]; at 11.0 µM 8% | [12]; at 33.0 µM 31% | [13]; at 1.2 µM 5% | [13]; at 3.7 µM 6% | [13]; at 11.0 µM 13% | [13]; at 33.0 µM 37% | [14]; at 1.2 µM 11% | [14]; at 3.7 µM 18% | [14]; at 11.0 µM 30% | [14]; at 33.0 µM 61% | [15]; [17] 13% | [15]; [18] 55% | [16]; at 1.2 µM 19% | [16]; at 3.7 µM 33% | [16]; at 11.0 µM 48% | [16]; at 33.0 µM 69%
active: [1]; at 100.0 µM 77% | [3]; at 33.0 µM 86% | [3]; at 100.0 µM 87% | [5]; at 50.0 µM 87.3% | [5]; at 100.0 µM 79% | [6]; at 50.0 µM 81.7% | [7]; at 100.0 µM 84% | [8]; at 50.0 µM 85.6% | [11]; at 50.0 µM 86% | [12]; at 100.0 µM 75% | [13]; at 100.0 µM 82% | [14]; at 100.0 µM 82% | [15]; at 50.0 µM 87.8% | [16]; at 100.0 µM 82%
